About 2,000 (36%) of roughly 5,500 compounds were called active. Another 18% or so got no clear call; they are omitted. No stated cut-off is given here; in the data, active means normalized growth mostly below about 0.91 (no sharp cut-off); inconclusive means no clear call, values can overlap the other calls; inactive means mostly above about 0.92. This is one part of the list.
Test: chemical genetic growth profiling, strain panel (AID 1159580);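 further: tested at 20 µM; growth read once vehicle control cultures reached saturation at 30 °C; 1 = growth at the plate median or of vehicle wells; lower values mean less growth of the strain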
Settings: growth OD
[1] = S. cerevisiae deletion strains, locus YGR078C, strain PAC10, hits give low values
[2] = S. cerevisiae deletion strains, locus YJR075W, strain HOC1, hits give low values
[3] = S. cerevisiae deletion strains, locus YMR307W, strain GAS1, hits give low values
[4] = S. cerevisiae deletion strains, locus YNL128W, strain TEP1, hits give low values
[5] = S. cerevisiae deletion strains, locus YNL322C, strain KRE1, hits give low values
[6] = S. cerevisiae deletion strains, locus YPL055C, strain LGE1, hits give low values
[7] = S. cerevisiae deletion strains, locus YPL241C, strain CIN2, hits give low values
[8] = S. cerevisiae deletion strains, locus YAL013W, strain DEP1, hits give low values
[9] = S. cerevisiae deletion strains, locus YBR229C, strain ROT2, hits give low values
[10] = S. cerevisiae deletion strains, locus YDL101C, strain DUN1, hits give low values
[11] = S. cerevisiae deletion strains, locus YDR150W, strain NUM1, hits give low values
[12] = S. cerevisiae deletion strains, locus YEL061C, strain CIN8, hits give low values
[13] = S. cerevisiae deletion strains, locus YHR030C, strain SLT2, hits give low values
[14] = S. cerevisiae deletion strains, locus YJR043C, strain POL32, hits give low values
[15] = S. cerevisiae deletion strains, locus YKL190W, strain CNB1, hits give low values
[16] = S. cerevisiae deletion strains, locus YLR039C, strain RIC1, hits give low values
[17] = S. cerevisiae deletion strains, locus YLR262C, strain YPT6, hits give low values
[18] = S. cerevisiae deletion strains, locus YMR263W, strain SAP30, hits give low values
[19] = S. cerevisiae deletion strains, locus YNL153C, strain GIM3, hits give low values
[20] = S. cerevisiae strains, strain wild type, hits give low values

Measured: normalized growth

S=C(S)OC1CC2CC1C1CCCC21 (stereo not given)
inactive: S. cerevisiae deletion strains, locus YAL040C, strain CLN3, hits give low values 1 | S. cerevisiae deletion strains, locus YCL061C, strain MRC1 (second series), hits give low values 1.01 | S. cerevisiae deletion strains, locus YDR363W, strain ESC2, hits give low values 1.02 | S. cerevisiae deletion strains, locus YER002W, strain NOP16, hits give low values 1.01 | [1] 1 | [2] 1 | [3] 1.01 | [4] 1.01 | S. cerevisiae deletion strains, locus YNL175C, strain NOP13, hits give low values 1.02 | S. cerevisiae deletion strains, locus YNL197C, strain WHI3, hits give low values 1.03 | S. cerevisiae deletion strains, locus YNL224C, strain SQS1, hits give low values 1.06 | [5] 1.01 | S. cerevisiae deletion strains, locus YOR083W, strain WHI5 (second series), hits give low values 1 | [6] 0.943 | [7] 1.01

C[C@]12CCC3C(CC[C@H]4C[C@@H](O)CC[C@]34C)C1CC[C@@H]2O (stereo not given in full)
inactive: [8] 1 | S. cerevisiae deletion strains, locus YBR021W, strain FUR4, hits give low values 1.01 | [9] 1.03 | S. cerevisiae deletion strains, locus YCL029C, strain bik1, hits give low values 0.968 | S. cerevisiae deletion strains, locus YDL035C, strain GPR1, hits give low values 0.864 | S. cerevisiae deletion strains, locus YDL074C, strain BRE1, hits give low values 0.991 | [10] 1.01 | S. cerevisiae deletion strains, locus YDL134C, strain PPH21, hits give low values 1.02 | S. cerevisiae deletion strains, locus YDL185W, strain tfp1, hits give low values 0.988 | S. cerevisiae deletion strains, locus YDL192W, strain arf1, hits give low values 0.996 | S. cerevisiae deletion strains, locus YDR101C, strain arx1, hits give low values 1.01 | [11] 1.02 | S. cerevisiae deletion strains, locus YDR162C, strain NBP2, hits give low values 0.958 | S. cerevisiae deletion strains, locus YDR318W, strain mcm21, hits give low values 0.972 | S. cerevisiae deletion strains, locus YDR388W, hits give low values 1.03 | S. cerevisiae deletion strains, locus YDR502C, strain sam2, hits give low values 1.01 | [12] 1.03 | S. cerevisiae deletion strains, locus YER110C, hits give low values 1.01 | S. cerevisiae deletion strains, locus YER155C, strain BEM2, hits give low values 1.04 | S. cerevisiae deletion strains, locus YER167W, strain BCK2, hits give low values 0.986 | S. cerevisiae deletion strains, locus YGL078C, strain dbp3, hits give low values 0.973 | S. cerevisiae deletion strains, locus YGL086W, strain mad1, hits give low values 0.954 | S. cerevisiae deletion strains, locus YGL248W, strain PDE1, hits give low values 1.02 | [1] 1 | S. cerevisiae deletion strains, locus YGR135W, strain pre9, hits give low values 0.973 | S. cerevisiae deletion strains, locus YGR229C, strain SMI1, hits give low values 1.02 | [13] 1.04 | S. cerevisiae deletion strains, locus YHR079C, strain IRE1 (second series), hits give low values 0.993 | S. cerevisiae deletion strains, locus YHR094C, strain hxt1, hits give low values 1.02 | S. cerevisiae deletion strains, locus YHR129C, strain ARP1, hits give low values 1.03 | S. cerevisiae deletion strains, locus YHR200W, strain rpn10, hits give low values 0.985 | S. cerevisiae deletion strains, locus YIL066C, strain RNR3, hits give low values 0.953 | S. cerevisiae deletion strains, locus YIL073C, strain SPO22, hits give low values 0.91 | S. cerevisiae deletion strains, locus YIL125W, strain kgd1, hits give low values 1.02 | S. cerevisiae deletion strains, locus YIR030C, strain dcg1, hits give low values 1.03 | S. cerevisiae deletion strains, locus YJL095W, strain BCK1, hits give low values 1.01 | S. cerevisiae deletion strains, locus YJL134W, strain LCB3, hits give low values 1.02 | S. cerevisiae deletion strains, locus YJL168C, strain set2, hits give low values 1.03 | S. cerevisiae deletion strains, locus YJL187C, strain SWE1 (second series), hits give low values 1 | [14] 0.965 | [2] 1.04 | S. cerevisiae deletion strains, locus YKL068W, hits give low values 1.02 | S. cerevisiae deletion strains, locus YKL085W, strain MDH1 (second series), hits give low values 1.02 | S. cerevisiae deletion strains, locus YKL085W, strain MDH1, hits give low values 1.02 | [15] 1.02 | S. cerevisiae deletion strains, locus YKR001C, strain vps1, hits give low values 0.964 | S. cerevisiae deletion strains, locus YLR058C, strain SHM2, hits give low values 1.02 | S. cerevisiae deletion strains, locus YLR102C, strain apc9, hits give low values 1.02 | S. cerevisiae deletion strains, locus YLR268W, strain sec22, hits give low values 0.997 | S. cerevisiae deletion strains, locus YLR330W, strain CHS5, hits give low values 1.03 | S. cerevisiae deletion strains, locus YLR342W, strain FKS1 (second series), hits give low values 0.87 | S. cerevisiae deletion strains, locus YLR371W, strain rom2, hits give low values 0.994 | S. cerevisiae deletion strains, locus YLR418C, strain cdc73, hits give low values 1.13 | S. cerevisiae deletion strains, locus YML016C, strain PPZ1, hits give low values 1.03 | S. cerevisiae deletion strains, locus YML032C, strain rad52, hits give low values 0.931 | S. cerevisiae deletion strains, locus YML124C, strain tub3, hits give low values 1.03 | S. cerevisiae deletion strains, locus YMR078C, strain ctf18, hits give low values 1.03 | S. cerevisiae deletion strains, locus YMR223W, strain ubp8, hits give low values 0.953 | [18] 1.01 | [3] 1.02 | S. cerevisiae deletion strains, locus YNL067W, strain RPL9B, hits give low values 0.938 | [4] 1.01 | [19] 1.03 | S. cerevisiae deletion strains, locus YNL233W, strain BNI4, hits give low values 1.02 | S. cerevisiae deletion strains, locus YNL250W, strain rad50, hits give low values 0.968 | S. cerevisiae deletion strains, locus YNL271C, strain bni1, hits give low values 1 | S. cerevisiae deletion strains, locus YNL307C, strain MCK1, hits give low values 0.954 | [5] 1.03 | S. cerevisiae deletion strains, locus YOL006C, strain TOP1, hits give low values 1.07 | S. cerevisiae deletion strains, locus YOL012C, strain htz1 1.81 | S. cerevisiae deletion strains, locus YOL147C, strain pex11, hits give low values 1.04 | S. cerevisiae deletion strains, locus YOR061W, strain CKA2, hits give low values 0.99 | S. cerevisiae deletion strains, locus YOR069W, strain VPS5, hits give low values 1.02 | S. cerevisiae deletion strains, locus YOR136W, strain idh2, hits give low values 1.02 | S. cerevisiae deletion strains, locus YOR144C, strain elg1, hits give low values 1.01 | S. cerevisiae deletion strains, locus YOR316C, strain cot1, hits give low values 1.03 | [6] 1.01 | [7] 1.02 | S. cerevisiae deletion strains, locus YPR119W, strain clb2, hits give low values 1.04 | S. cerevisiae deletion strains, locus YPR141C, strain kar3, hits give low values 1.04 | S. cerevisiae deletion strains, locus YPR163C, strain tif3, hits give low values 1.01 | S. cerevisiae deletion strains, locus YPR167C, strain met16, hits give low values 1.02 | S. cerevisiae deletion strains, strain wtn01, hits give low values 0.989 | [20] 0.99
active: S. cerevisiae deletion strains, locus YGR252W, strain gcn5, hits give low values 0.764 | S. cerevisiae deletion strains, locus YKL009W, strain mrt4, hits give low values 0.793 | [16] 0.644 | [17] 0.507 | S. cerevisiae deletion strains, locus YNL298W, strain CLA4, hits give low values 0.895 | S. cerevisiae deletion strains, locus YNR052C, strain pop2, hits give low values 0.88 | S. cerevisiae deletion strains, locus YOR184W, strain ser1, hits give low values 0.836

CC12CCC3C(CC[C@H]4CC5(CCC34C)OCCO5)C1CCC2O (stereo not given in full)
active: S. cerevisiae deletion strains, locus YCL061C, strain MRC1, hits give low values 0.87 | S. cerevisiae deletion strains, locus YJL187C, strain SWE1, hits give low values 0.92 | [14] 0.877 | [16] 0.74 | [17] 0.625 | [19] 0.905 | [5] 1.08 [resistant]
inactive: [8] 0.988 | [9] 1.01 | [10] 0.976 | [11] 0.912 | [12] 0.999 | [1] 0.968 | [13] 0.969 | S. cerevisiae deletion strains, locus YHR087W, strain rtc3, hits give low values 1.02 | [2] 1 | [15] 1.03 | S. cerevisiae deletion strains, locus YLR058C, strain SHM2 (second series), hits give low values 1.04 | S. cerevisiae deletion strains, locus YLR085C, strain ARP6, hits give low values 1.03 | S. cerevisiae deletion strains, locus YML094W, strain GIM5, hits give low values 0.98 | S. cerevisiae deletion strains, locus YMR219W, strain ESC1, hits give low values 1 | [18] 0.992 | [3] 1.05 | S. cerevisiae deletion strains, locus YNL298W, strain CLA4 (second series), hits give low values 0.945 | S. cerevisiae deletion strains, locus YNR030W, strain Alg12, hits give low values 0.963 | [6] 0.98 | [7] 0.962 | S. cerevisiae deletion strains, locus YPR135W, strain CTF4, hits give low values 0.832 | [20] 1.02

Source: PubChem BioAssay AID1159580 (chemical genetic matrix, 2015)
